Measured values from the supplement of paper PMC12532568.
Structures can show the parent of a compound that is named as a salt.

What follows are compounds tested on Danio rerio larvae Tg(actc1b:ZsGreen-LC3), 3 dpf (assay: LC3 puncta relative area vs vehicle, with NH4Cl (autophagic flux) (log2 fold change); higher = more autophagy). Settings: 10 µM; treatment time 16 h; NH4Cl: + 100 mM, 4 h.
Method: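 Transgenic Tg(actc1b:ZsGreen-map1lc3) zebrafish larvae (2 dpf) were treated for 16 h with Tocris library compounds at 10 µM (n = 12 larvae per compound). Skeletal-muscle LC3 puncta area relative to body area was measured by high-content confocal imaging before and after 4 h of 100 mM NH4Cl (autophagic flux), normalised to vehicle (DMSO), and reported as log2 fold change.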

| Structure (SMILES) | LC3 puncta (log2) |
| --- | --- |
| COc1cc(C(=O)OCCCN2CCCN(CCCOC(=O)c3cc(OC)c(OC)c(OC)c3)CC2)cc(OC)c1OC [Dilazep] | 0.426 |
| c1ccc(N2CCN(CCCOc3ccc4c(c3)OCO4)CC2)cc1 [BP 554 maleate] | 0.422 |
| O=C(O)c1cc(=O)c2c(Cl)cc(Cl)cc2[nH]1 [5,7-Dichlorokynurenic acid] | 0.00257 |
| CC1=C(/C=C/C(C)=C/C=C/C(C)=C/C(=O)O)C(C)(C)CCC1 [Retinoic acid] | 1.64 |
| CNC(=O)c1cc2c(cn1)[nH]c1ccccc12 | 0.446 |
| CC(C)[C@H]1CC[C@H](C(=O)N[C@H](Cc2ccccc2)C(=O)O)CC1 [Nateglinide] | 0.54 |
| c1cc2c(cc1C1CCCCC1)c1c3n2CCNC3CCC1 (stereo not given) [Tetrindole mesylate] | 0.836 |
| CNCCCCOc1ccccc1Cc1ccccc1 [Bifemelane] | 0.532 |
| N[C@H](C(=O)O)c1cc(O)cc(O)c1 | 0.736 |
| CC(=O)N1CCN(C)CC1 [1-Acetyl-4-methylpiperazine hydrochloride] | 0.372 |
| N[C@H](C(=O)O)c1ccc(O)c(C(=O)O)c1 [(S)-3-Carboxy-4-hydroxyphenylglycine] | 0.54 |
| O=C(OCCN1CCCCC1)c1c[nH]c2ccccc12 | 0.6 |
| NC(N)=NC(N)=Nc1cccc(Cl)c1 [m-Chlorophenylbiguanide hydrochloride] | 0.782 |
| COc1ccccc1N1CCN(CC(O)COc2cccc3ccccc23)CC1 (stereo not given) [Naftopidil dihydrochloride] | 0.195 |
| O=C(O)C1=CCNCC1 [Isoguvacine hydrochloride] | 0.468 |
| c1ccc2nc(C3=NCCN3)cnc2c1 [BU 239 hydrochloride] | 0.0532 |
| NCC(O)(CS(=O)(=O)O)c1ccc(Cl)cc1 (stereo not given) [2-Hydroxysaclofen] | 0.449 |
| O=C1CC2(CCCC2)CC(=O)N1CCNCC1COc2ccccc2O1 (stereo not given) | 0.515 |
| CCOC(=O)C1=C(C)NC(C)=C(C(=O)OC)C1c1cccc([N+](=O)[O-])c1 (stereo not given) [Nitrendipine] | 0.513 |
| c1ccc2sc(N3CCN(Cc4ccc5c(c4)OCO5)CC3)nc2c1 [2-[1-(4-Piperonyl)piperazinyl]benzothiazole] | 0.593 |

| Structure (SMILES) | LC3 puncta (log2) |
| --- | --- |
| CC(=O)N[C@@H](CC(=O)N[C@@H](CCC(=O)O)C(=O)O)C(=O)O [Spaglumic acid] | 0.103 |
| O=C1CC2(CCCC2)CC(=O)N1CCCCNCC1COc2ccccc2O1 (stereo not given) | -0.368 |
| O=S(=O)(c1cccc2cnccc12)N1CCCNCC1 [Fasudil hydrochloride] | 0.726 |
| CC(Cc1ccc(O)c(O)c1)(NN)C(=O)O [(S)-(-)-Carbidopa] | 0.219 |
| CC(C)(C)NC[C@H](O)COc1nsnc1N1CCOCC1 [(S)-Timolol maleate] | 0.785 |
| CC(C)[N+]1(C)[C@@H]2CC[C@H]1C[C@@H](OC(=O)C(CO)c1ccccc1)C2 (stereo not given in full) [Ipratropium bromide] | 0.284 |
| NS(=O)(=O)c1cc2c(cc1Cl)NC(C1CC3C=CC1C3)NS2(=O)=O (stereo not given) [Cyclothiazide] | 0.416 |
| Nc1cc(N2CCCCC2)nc(N)[n+]1[O-] [Minoxidil] | 0.501 |
| C1COC(NC(C2CC2)C2CC2)=N1 [Rilmenidine hemifumarate] | 0.305 |
| CSc1ccc2c(c1)C(N1CCN(C)CC1)Cc1ccccc1S2 (stereo not given) [Methiothepin maleate] | -0.129 |
| COC(=O)C1=C(C)NC(C)=C(C(=O)OCCSc2ccccc2)C1C (stereo not given) | 0.664 |
| COc1ccc2[nH]c(I)c(CCNC(C)=O)c2c1 [2-Iodomelatonin] | 0.706 |
| CCOC(=O)C1=C[C@]2(CC)CCCN3CCc4c(n1c1ccccc41)[C@@H]32 [Vinpocetine] | 1 |
| O=C(O)c1cccnc1C(=O)O [Quinolinic acid] | 0.453 |
| O=C(O)C=C1CCCc2ccccc2C1O (stereo not given) | -0.285 |
| Clc1cccc(Nc2nnc(-c3ccccc3)c3ccccc23)c1 | 0.446 |
| C/N=C(/NC#N)NCCSCc1csc(NC(=N)N)n1 [Tiotidine] | 0.667 |
| O=C(OCCN1CCOCC1)C1(c2ccccc2)CCCCC1 [PRE-084 hydrochloride] | 0.339 |
| O=C(O)CC/C=C\C[C@H]1CO[C@@H](c2ccccc2Cl)O[C@H]1c1ccccc1O | -0.012 |
| CC(C)NC[C@H](O)COc1cccc2ccccc12 [(S)-(-)-Propranolol hydrochloride] | 1.09 |
